From PubChem BioAssay (EPA / NIEHS)
Several values for one entry are separate records, joined by “and”; a condition that tells them apart may be missing. Equal entries are not always repeated. Where a structure was tested more than once in an assay, its records may differ in their call. Activity calls are given as the source filed them. The calls were made as follows: active = hit-call score of the fitted dose curve at least 0.9, where 1 is the maximum; inactive = score below 0.9.

Key:
[1] = ATG_CRE_CIS: Attagene CIS-FACTORIAL HepG2 Assay for human cAMP Responsive Element (CRE) binding protein 3 (AID 2282926); conditions: HepG2 CRE cis-reporter, Attagene multiplexed mRNA; actives raise or lower the signal
How it was run: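 Liver-derived HepG2, transfected with a CRE-containing reporter panel, exposed 24 h; transcript levels sized and quantified by capillary electrophoresis of labelled amplicons; signal changes either way referenced to vehicle.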

[2] = biological target: CCAAT/enhancer-binding protein beta (Homo sapiens) (UniProt P17676); experiment: ATG_C_EBP_CIS: Attagene CIS-FACTORIAL HepG2 Assay for human CCAAT/Enhancer Binding Protein (C/EBP) beta (AID 2282927); conditions: HepG2 Attagene cis-factorial transcription factor reporter; actives raise or lower the signal
Sequence of CCAAT/enhancer-binding protein beta (Homo sapiens) (P17676 whole entry, looked up): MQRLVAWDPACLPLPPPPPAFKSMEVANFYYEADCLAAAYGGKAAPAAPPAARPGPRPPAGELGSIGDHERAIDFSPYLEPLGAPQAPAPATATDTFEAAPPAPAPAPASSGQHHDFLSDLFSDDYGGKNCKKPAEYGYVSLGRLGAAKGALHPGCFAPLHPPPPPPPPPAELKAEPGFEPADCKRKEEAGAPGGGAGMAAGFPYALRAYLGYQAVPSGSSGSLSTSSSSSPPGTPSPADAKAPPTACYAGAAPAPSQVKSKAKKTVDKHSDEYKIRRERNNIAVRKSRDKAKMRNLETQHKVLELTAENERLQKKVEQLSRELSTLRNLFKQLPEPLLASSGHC
How it was run: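 Changes in reporter mRNA, rather than exogenous chimeric receptor activity, reflect native C/EBP signalling in transfected HepG2 cells dosed for 24 h; transcripts are detected by RT-PCR and capillary electrophoresis.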

[3] = ATG_CMV_CIS: Attagene CIS-FACTORIAL HepG2 Assay for human CMV (Internal Marker) (AID 2282928); conditions: HepG2 CMV promoter reporter, transcription factor profiling; actives raise or lower the signal;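 also: endpoint acts as a background internal control marker rather than a target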
How it was run: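 Readout: fluorescent reporter cDNA fragments separated by capillary electrophoresis after RT-PCR and HpaI cut. Cells: HepG2 carrying transfected cis-promoter reporter constructs, dosed 24 h. Endpoint serves as background internal-marker control, fit bidirectionally versus DMSO.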

[4] = ATG_DR4_LXR_CIS: Attagene CIS-FACTORIAL HepG2 Assay for human Liver X Receptor (LXR), DR4 submotif (AID 2282929); conditions: HepG2 Attagene DR4 cis-reporter, mRNA transcription; actives raise or lower the signal
How it was run: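 After transient transfection with multiplexed cis-promoter reporter units, HepG2 cells received test chemicals for 24 h. Reporter mRNA induction, detected by fluorescence after RT-PCR and capillary electrophoresis, was scored relative to DMSO.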

[5] = ATG_AP_1_CIS: Attagene CIS-FACTORIAL HepG2 Assay for human Activator Protein 1 (AP-1) (AID 2282931); conditions: HepG2 Attagene cis-factorial AP-1 reporter mRNA; actives raise or lower the signal
How it was run: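 After 24 h incubation with test chemical, RNA from transfected HepG2 cells was reverse-transcribed, amplified, fluorescently labelled and digested before capillary electrophoresis. Reporters were driven by cis-regulatory promoters; activity fitted bidirectionally versus DMSO.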

[6] = ATG_AP_2_CIS: Attagene CIS-FACTORIAL HepG2 Assay for human Activator Protein 2 (AP-2) (AID 2282932); conditions: HepG2 AP-2 cis-reporter, Attagene transcription factor profiling; actives raise or lower the signal
How it was run: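 Endogenous transcription factor activity is reported through transfected multiplex reporter constructs in HepG2, after 24 h of compound exposure. Transcripts were quantified by RT-PCR and capillary electrophoresis of fluorescent fragments. Bidirectional fit against DMSO.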

[7] = ATG_BRE_CIS: Attagene CIS-FACTORIAL HepG2 Assay for human Bone Morphogenetic Protein (BMP) Response Element (BRE) (AID 2282933); conditions: HepG2 BMP response element reporter, Attagene transcription factor profiling; actives raise or lower the signal
How it was run: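 HepG2 cells transiently transfected with CIS reporter units (endogenous TF activity, BMP response element), dosed 24 h. Reporter mRNA quantified by RT-PCR, fluorescent labelling and capillary electrophoresis; bidirectional fit vs DMSO baseline.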

[8] = biological target: Retinoic acid receptor alpha (Homo sapiens) (UniProt P10276); experiment: ATG_DR5_RAR_CIS: Attagene CIS-FACTORIAL HepG2 Assay for human Retinoic Acid Receptor Alpha (RARE), DR5 submotif (AID 2282934); conditions: HepG2 Attagene cis-factorial RARE DR5 reporter, mRNA; actives raise or lower the signal
Sequence of Retinoic acid receptor alpha (Homo sapiens) (P10276 whole entry, looked up): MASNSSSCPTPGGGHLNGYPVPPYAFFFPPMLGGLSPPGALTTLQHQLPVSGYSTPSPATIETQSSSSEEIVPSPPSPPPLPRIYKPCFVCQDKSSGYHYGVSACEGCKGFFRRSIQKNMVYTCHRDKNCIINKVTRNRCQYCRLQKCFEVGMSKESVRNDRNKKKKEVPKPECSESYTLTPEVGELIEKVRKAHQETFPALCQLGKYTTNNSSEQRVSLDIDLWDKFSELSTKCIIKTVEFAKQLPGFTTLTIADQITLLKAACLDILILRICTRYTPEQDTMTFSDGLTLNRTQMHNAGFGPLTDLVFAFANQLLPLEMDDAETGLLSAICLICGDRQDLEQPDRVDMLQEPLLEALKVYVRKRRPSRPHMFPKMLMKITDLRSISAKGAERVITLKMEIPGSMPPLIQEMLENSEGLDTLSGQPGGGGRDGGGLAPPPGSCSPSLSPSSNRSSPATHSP
How it was run: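 HepG2, transient cis-reporter transfection, 24 h exposure. mRNA readout: RT-PCR, FAM label, HpaI cut, capillary electrophoresis. DMSO baseline, gain/loss fitting.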

[9] = biological target: Transcription factor E2F1 (Homo sapiens) (UniProt Q01094); experiment: ATG_E2F_CIS: Attagene CIS-FACTORIAL HepG2 Assay for human E2F Transcription Factor 1 (AID 2282935); conditions: HepG2 Attagene cis-reporter, E2F reporter RNA transcripts; actives raise or lower the signal
Sequence of Transcription factor E2F1 (Homo sapiens) (Q01094 whole entry, looked up): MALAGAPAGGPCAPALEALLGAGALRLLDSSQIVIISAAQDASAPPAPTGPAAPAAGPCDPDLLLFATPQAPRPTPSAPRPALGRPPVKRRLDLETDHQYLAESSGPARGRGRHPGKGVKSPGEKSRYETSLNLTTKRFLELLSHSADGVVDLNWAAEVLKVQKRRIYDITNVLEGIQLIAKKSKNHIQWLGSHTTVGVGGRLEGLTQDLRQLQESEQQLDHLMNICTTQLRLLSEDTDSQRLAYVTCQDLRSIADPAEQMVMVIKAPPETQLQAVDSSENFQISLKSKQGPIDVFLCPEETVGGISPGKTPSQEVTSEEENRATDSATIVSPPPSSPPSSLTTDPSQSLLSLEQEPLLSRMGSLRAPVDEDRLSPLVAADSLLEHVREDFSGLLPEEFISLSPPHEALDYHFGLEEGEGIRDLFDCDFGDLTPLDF
How it was run: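 Gain or loss of reporter transcript, fitted against DMSO, reflects E2F1-driven transcription. Transiently transfected HepG2 dosed 24 h before RNA isolation. Quantified by fluorescent RT-PCR products separated by capillary electrophoresis.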

[10] = ATG_E_Box_CIS: Attagene CIS-FACTORIAL HepG2 Assay for human Enhancer Box (E-box) (AID 2282936); conditions: HepG2 E-box cis-reporter transcription, actives raise or lower the signal
How it was run: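 E-box-driven reporter transcripts measured in transiently transfected HepG2 after 24 h exposure: RNA reverse-transcribed, PCR-amplified, fluorescently labelled, digested and resolved by capillary electrophoresis. Gain or loss relative to DMSO.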

[11] = ATG_M_61_CIS: Attagene CIS-FACTORIAL HepG2 Assay for M61 Transcription Factor (Internal Marker) (AID 2282937); conditions: HepG2 Attagene CIS-FACTORIAL M61 internal marker reporter; actives raise or lower the signal
How it was run: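 Using transiently transfected HepG2 liver cells, reporter transcript levels were assessed 24 h post-dosing by RT-PCR and capillary electrophoresis. Changes in either direction were fitted relative to DMSO controls.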

[12] = ATG_EGR_CIS: Attagene CIS-FACTORIAL HepG2 Assay for human Early Growth Response 1 (EGR1) (AID 2282938); conditions: HepG2 Attagene CIS-FACTORIAL EGR reporter mRNA; actives raise or lower the signal
How it was run: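 Fluorescent capillary-electrophoresis signal of reporter cDNA fragments serves as read-out. HepG2 cells bear transiently transfected cis-promoter reporter units and are exposed 24 h; gain- or loss-of-signal is fitted against DMSO.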

[13] = ATG_M_19_CIS: Attagene CIS-FACTORIAL HepG2 Assay for M19 Transcription Factor (Internal Marker) (AID 2282939); conditions: HepG2 Attagene CIS-FACTORIAL M19 internal marker reporter; actives raise or lower the signal
How it was run: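 HepG2 cells transiently transfected with cis-regulated multiplexed reporter units, dosed 24 h. Reporter mRNA quantified by RT-PCR and capillary electrophoresis; internal background marker fitted bidirectionally versus DMSO.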

[14] = ATG_ERE_CIS: Attagene CIS-FACTORIAL HepG2 Assay for Estrogen Response Element (ERE) (AID 2282940); conditions: HepG2 ERE cis-reporter, Attagene RNA transcript; actives raise or lower the signal
How it was run: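 HepG2 cells transiently transfected with multiplexed cis-element reporter units, measuring endogenous transcription factor activity; ERE reporter mRNA quantified after 24 h exposure by RT-PCR, fluorescent labelling, HpaI digestion and capillary electrophoresis. Bidirectional change versus DMSO.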

[15] = ATG_Ets_CIS: Attagene CIS-FACTORIAL HepG2 Assay for human Erythroblast Transformation Specific (ETS) (AID 2282941); conditions: HepG2 ETS cis-reporter transcription, actives raise or lower the signal
How it was run: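 RT-PCR/capillary electrophoresis fluorescence read-out of reporter mRNA; HepG2 transient multi-reporter transfection; 24 h compound exposure; gain or loss of signal fitted bidirectionally relative to DMSO.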

[16] = ATG_GATA_CIS: Attagene CIS-FACTORIAL HepG2 Assay for human GATA Binding Protein (AID 2282944); conditions: HepG2 GATA cis-element reporter, Attagene multiplex mRNA; actives raise or lower the signal
How it was run: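 HepG2 cells transiently transfected with multiplexed cis-element reporter units measure endogenous GATA activity; after 24 h compound exposure, reporter mRNA quantified by RT-PCR and capillary electrophoresis. Changes fitted in both directions vs DMSO.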

[17] = APR_HepG2_NuclearSize_72hr: Apredica 72-hour HepG2 Assay for Nuclear Size (AID 2282925); conditions: high-content imaging, actives raise or lower the signal
How it was run: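 Nuclear size was read by high-content imaging of Hoechst 33342 stain after formaldehyde fixation. Compounds ran 72 h on HepG2 at 0.39 to 200 uM, with final DMSO 0.5% v/v. Curves fitted both directions relative to DMSO control.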

[18] = biological target: Aryl hydrocarbon receptor (Homo sapiens) (UniProt P35869); experiment: ATG_Ahr_CIS: Attagene CIS-FACTORIAL HepG2 Assay for human Aryl Hydrocarbon Receptor (Ahr) (AID 2282930); conditions: HepG2 AhR cis-factorial reporter transcription; actives raise or lower the signal
Sequence of Aryl hydrocarbon receptor (Homo sapiens) (P35869 whole entry, looked up): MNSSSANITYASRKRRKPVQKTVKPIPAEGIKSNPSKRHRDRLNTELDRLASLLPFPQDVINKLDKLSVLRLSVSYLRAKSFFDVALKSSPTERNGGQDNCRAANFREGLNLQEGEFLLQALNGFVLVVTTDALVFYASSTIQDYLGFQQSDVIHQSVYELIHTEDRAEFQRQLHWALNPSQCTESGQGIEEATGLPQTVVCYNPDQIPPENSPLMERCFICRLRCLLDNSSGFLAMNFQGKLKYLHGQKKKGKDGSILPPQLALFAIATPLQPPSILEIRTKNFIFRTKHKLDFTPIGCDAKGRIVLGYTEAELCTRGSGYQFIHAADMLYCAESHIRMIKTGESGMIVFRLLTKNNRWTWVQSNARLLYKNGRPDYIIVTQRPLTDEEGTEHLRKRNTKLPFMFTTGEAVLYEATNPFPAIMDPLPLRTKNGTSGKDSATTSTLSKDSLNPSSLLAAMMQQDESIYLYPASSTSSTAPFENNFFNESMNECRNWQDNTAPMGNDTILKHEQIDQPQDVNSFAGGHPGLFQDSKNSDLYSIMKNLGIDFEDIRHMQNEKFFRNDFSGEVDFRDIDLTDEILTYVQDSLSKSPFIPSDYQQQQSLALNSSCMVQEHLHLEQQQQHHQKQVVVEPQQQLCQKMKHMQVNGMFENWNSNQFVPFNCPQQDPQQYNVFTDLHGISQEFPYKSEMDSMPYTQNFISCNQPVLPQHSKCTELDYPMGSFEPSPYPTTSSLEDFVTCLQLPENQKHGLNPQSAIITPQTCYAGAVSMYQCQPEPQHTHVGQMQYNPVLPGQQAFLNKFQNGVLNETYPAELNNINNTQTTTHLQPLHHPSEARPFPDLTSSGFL
How it was run: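 HepG2, transient MRTU (cis) transfection, 24 h exposure. RNA → cDNA → PCR → 6-FAM primer extension → HpaI 2 h 37 C → CE. Fit: bidirectional, DMSO baseline.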

[19] = biological target: Hepatocyte nuclear factor 3-beta (Homo sapiens) (UniProt Q9Y261); experiment: ATG_FoxA2_CIS: Attagene CIS-FACTORIAL HepG2 Assay for human Forkhead box A2 (FOXA2) (AID 2282942); conditions: HepG2 cis-reporter transcription factor activity, 24 h; actives raise or lower the signal
Sequence of Hepatocyte nuclear factor 3-beta (Homo sapiens) (Q9Y261 whole entry, looked up, the tested form may be a part): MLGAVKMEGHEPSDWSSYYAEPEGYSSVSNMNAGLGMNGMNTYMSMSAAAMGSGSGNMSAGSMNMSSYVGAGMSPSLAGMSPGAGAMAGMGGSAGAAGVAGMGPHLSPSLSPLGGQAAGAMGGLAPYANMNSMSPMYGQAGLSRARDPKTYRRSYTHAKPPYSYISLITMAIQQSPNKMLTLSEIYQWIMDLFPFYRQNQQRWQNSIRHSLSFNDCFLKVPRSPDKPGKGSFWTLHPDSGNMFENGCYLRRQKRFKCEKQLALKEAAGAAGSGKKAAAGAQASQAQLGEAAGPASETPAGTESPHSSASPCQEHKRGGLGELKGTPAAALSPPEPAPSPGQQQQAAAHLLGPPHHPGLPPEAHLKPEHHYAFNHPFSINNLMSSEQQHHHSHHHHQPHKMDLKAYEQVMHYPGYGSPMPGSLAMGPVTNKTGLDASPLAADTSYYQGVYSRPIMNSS
How it was run: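 Fluorescence signal of reporter cDNA fragments, separated by capillary electrophoresis, reflects endogenous transcription factor activity in transfected HepG2 after 24 h. Both increases and decreases fitted against DMSO.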

[20] = ATG_FoxO_CIS: Attagene CIS-FACTORIAL HepG2 Assay for human Forkhead box O (FoxO) (AID 2282943); conditions: HepG2 Attagene cis-reporter, FoxO element, mRNA; actives raise or lower the signal
How it was run: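 Human hepatoma HepG2 cells carry transiently introduced reporter transcription units controlled by cis promoter elements. Chemical treatment lasted 24 h, and mRNA signal was compared with DMSO.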

Measured: AC50

OCc1c[nH]c2ccccc12
active: [3] 25.1 µM | [4] 69 µM and 62.6 µM and 49.8 µM | [5] 47.2 µM [middle of 5 runs] | [7] 48.6 µM and 85.4 µM and 50.3 µM | [14] 8.17 µM [middle of 5 runs]
inactive: [1] | [2] | [3] | [4] | [6] | [7] | [8] | [9] | [10] | [11] | [12] | [13] | [15] | [16]

COc1cc2c(c(OC)c1OC)-c1ccc(OC)c(=O)cc1[C@@H](NC(C)=O)CC2
active: [3] 0.0703 µM | [5] 123 nM | [6] 61.1 µM | [7] 4.6 µM | [10] 0.592 µM
not listed: [12] | [20]
inactive: all other assays above

NC(=O)NN=Cc1ccc([N+](=O)[O-])o1
active: [3] 17.2 µM | [5] 64400 nM | [10] 113 µM
not listed: [8] | [12] | [19]
inactive: all other assays above

OCC(CO)(CO)CO
inactive: [17] | [1] | [2] | [3] | [4] | [18] | [5] | [6] | [7] | [8] | [9] | [10] | [11] | [12] | [13] | [14] | [15] | [19] | [20] | [16]
active: [14] 100 µM

S=P(N1CC1)(N1CC1)N1CC1
inactive: [1] | [2] | [3] | [4] | [18] | [5] | [6] | [7] | [8] | [9] | [10] | [11] | [13] | [14] | [15] | [16]
active: [4] 157 µM

c1ccc2c(c1)-c1cccc3c1c-2cc1ccccc13
active: [18] 57 nM and 28.1 µM | [14] 0.929 µM
inactive: [17] | [1] | [2] | [3] | [4] | [5] | [6] | [7] | [8] | [9] | [10] | [11] | [13] | [14] | [15] | [19] | [16]

NC(N)=O
not listed: [8] | [12] | [18] | [20]
inactive: all other assays above
